Laboratory results: the supplement of paper PMC6555819

Each sequence was assayed on LXRa:RXRa (NR concentration 270 nM, RXRa partner concentration 90 nM) (assay: PBM binding z-score (relative to random genomic background probes); higher = stronger binding; sequences stand for … in GC…GCGATTGACAGCGTAGAATGAAGG).
Procedure, shortened: (§1)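 On custom Agilent 4×180K arrays, double-stranded probes with 34-nt variable regions carried direct-repeat seeds, single-nucleotide variants, half-site ablations or random human genomic background. Ligand-free nuclear receptor dimers were applied for 1 h, and binding was read with antibodies against each partner (one per run). Binding z-scores come from regression-normalized fluorescence, with the random background probes as reference.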

Sequence | PBM binding z-score
ATCTCTAGGTGAAGTTCAGTGAAAGATCGATAGA | 0.465
CCGACTGGGGCAGAAAGTTTACCATACCATCCGG | -0.595
ACAGACAGGTGATGAAGGTAACTAAGGCTATCAT | -0.218
GCATGTAGATCAAGGTTAAGAAAGACTAAGCTAA | 0.684
TCTTGTAGATCAACAGGAGGTCAAGAAAGATCGA | 3.53
CTTGCTAGGTCAATGGTCAGCTAAAGCAGCTCGC | 2.77
TCGAGTAGGTTCGTCGGGGCATTCAGCCAACATA | 0.37
ATCTCTGGGTAACAAGTTCAGTGAAAGAGAGGAC | 0.668
TAGCCCAGGTCAGATCGGGCCAGTATACGCTATA | 1.3
TGTCAAAGTTCAATGGTAACGTAAGTATCCACAC | 5.16
CGAACGAGGGCATGAGTTGATAGCAAATGCCGAT | 0.339
CGTCCAAGGTCATAGGAGGTCAGGGAAGACAGAT | 7.63
GCTGCTTGGTCAACTGATGGTCAGCTAAAGCTCG | -0.552
ATCTCTAGGAAACCAAGTTCAGTGAATGCCGAAC | 0.434
CCTGCTAGGTCATGGTCATCTAATCTACAGTATG | 2.73
TAGCCTATGTCATTGGGCCAGTATAGTACGCATC | -0.41
CGAACTAGGTCAGAACAGGACACTGAAGGATGAT | 1.37
GCTCGGAGGACAAGGTCAGATCTTTGTCCGTAGA | 2.12
AGAATGAGGTTATTACGATCAGGGAATTGCGGTC | 1.7
TCATATACGTAAAAGGTGAAAGTCGGTGTGGTAA | 1.77

Sequence | PBM binding z-score
CCTAGTGGGCCACGAAAGGTCATTGATTCAGTGA | 5.34
TCTTGTAGTTCAATAGAGGTTAAGAAAGTGCGCT | 5.37
ACAGACAGGTGATAAAGGTAACTCAGGCTATCAT | -0.0181
CCTACTGGGTCATCAGGTCATTGATATCAACGTT | 3.76
TCATCTAGGTAAAAGGTGAAAGTCGGTGTGGTAA | 1.89
CAGCCTAGGTCAGGCCCAGTATAGGAGGAACGTT | 0.524
AATACAGGGTCATCGTAAGCCAGAGTACGCACAG | 6.05
CCTACTGGGCCACGAACGGTCATTGATTCAGTGA | 1.38
GCGACTTGGGCAAAGCAGGTTACCATAAGGTTGG | -0.57
TCTAGTAGGTTAGTCGGGGCATTCAGCCAACATA | 0.731
AGAACGAGGGCACGCTCAGTTGATAGCAGAGTAG | 0.413
CGTACTAGGTCATTGACAGGACAGTGAATAGTAA | 3.15
ATCGAAAGGTCGAGGTGAGCATAGAGAAAGGGAA | 3.42
TCATATAGGTAAAGGTGCAAGTCGAACGATATGA | 0.493
TCTAGTTGGTCACGGAGGTCACTCACGACGGGTA | 2.98
GCGACTGGGGCATAAGCAGGTTACCATAACTTAA | 0.177
AATACAGGCTCATCGTAGGCCAGAGTACGCACAG | -0.407
CGTACAAGGTCAGCAGGTCAGTGAAAGCGACGTG | 4.3
ACAGACAGGTGAGTGAAGGGAACTCAGCTGGACG | 0.176
CCTACTGGGCCAAAAAGGTCCTTGATGCCGATAA | -0.565

The sequences below were run on LXRa homodimer (NR concentration 270 nM) in the same assay as above.
Procedure, shortened: as §1

Sequence | PBM binding z-score
ATCTCTAGGTGAAGTTCAGTGAAAGATCGATAGA | 0.0389
CCGACTGGGGCAGAAAGTTTACCATACCATCCGG | -0.267
ACAGACAGGTGATGAAGGTAACTAAGGCTATCAT | -0.177
GCATGTAGATCAAGGTTAAGAAAGACTAAGCTAA | -0.386
TCTTGTAGATCAACAGGAGGTCAAGAAAGATCGA | 3.02
CTTGCTAGGTCAATGGTCAGCTAAAGCAGCTCGC | 0.107
TCGAGTAGGTTCGTCGGGGCATTCAGCCAACATA | -0.315
ATCTCTGGGTAACAAGTTCAGTGAAAGAGAGGAC | 0.353
TAGCCCAGGTCAGATCGGGCCAGTATACGCTATA | -0.26
TGTCAAAGTTCAATGGTAACGTAAGTATCCACAC | 2.81
CGAACGAGGGCATGAGTTGATAGCAAATGCCGAT | -0.654
CGTCCAAGGTCATAGGAGGTCAGGGAAGACAGAT | 5.15
GCTGCTTGGTCAACTGATGGTCAGCTAAAGCTCG | -0.675
ATCTCTAGGAAACCAAGTTCAGTGAATGCCGAAC | 0.599
CCTGCTAGGTCATGGTCATCTAATCTACAGTATG | 0.055
TAGCCTATGTCATTGGGCCAGTATAGTACGCATC | -0.519
CGAACTAGGTCAGAACAGGACACTGAAGGATGAT | 0.372
GCTCGGAGGACAAGGTCAGATCTTTGTCCGTAGA | -0.175
AGAATGAGGTTATTACGATCAGGGAATTGCGGTC | 0.373
TCATATACGTAAAAGGTGAAAGTCGGTGTGGTAA | 0.215

Sequence | PBM binding z-score
CCTAGTGGGCCACGAAAGGTCATTGATTCAGTGA | 4.51
TCTTGTAGTTCAATAGAGGTTAAGAAAGTGCGCT | 2.45
ACAGACAGGTGATAAAGGTAACTCAGGCTATCAT | -0.44
CCTACTGGGTCATCAGGTCATTGATATCAACGTT | 2.34
TCATCTAGGTAAAAGGTGAAAGTCGGTGTGGTAA | 0.186
CAGCCTAGGTCAGGCCCAGTATAGGAGGAACGTT | -0.444
AATACAGGGTCATCGTAAGCCAGAGTACGCACAG | 2.24
CCTACTGGGCCACGAACGGTCATTGATTCAGTGA | 0.691
GCGACTTGGGCAAAGCAGGTTACCATAAGGTTGG | -0.467
TCTAGTAGGTTAGTCGGGGCATTCAGCCAACATA | 0.367
AGAACGAGGGCACGCTCAGTTGATAGCAGAGTAG | -0.836
CGTACTAGGTCATTGACAGGACAGTGAATAGTAA | 0.997
ATCGAAAGGTCGAGGTGAGCATAGAGAAAGGGAA | -0.0507
TCATATAGGTAAAGGTGCAAGTCGAACGATATGA | -0.176
TCTAGTTGGTCACGGAGGTCACTCACGACGGGTA | 1.91
GCGACTGGGGCATAAGCAGGTTACCATAACTTAA | -0.305
AATACAGGCTCATCGTAGGCCAGAGTACGCACAG | -0.211
CGTACAAGGTCAGCAGGTCAGTGAAAGCGACGTG | 0.745
ACAGACAGGTGAGTGAAGGGAACTCAGCTGGACG | -0.538
CCTACTGGGCCAAAAAGGTCCTTGATGCCGATAA | -0.584
